PubChem BioAssay (Tox21)
Results filed as inconclusive are left out. Active and inactive are the calls of the source. Unless noted, the call rests on the fitted dose curve; in most records, active means well fitted curve in the direction sought with a large enough effect in the repeat runs; inconclusive means weak or mixed curves; inactive means no such curve, though single readings can be large; an effect the other way counts as inactive or inconclusive.

Tests used:
[1] = Human pregnane X receptor (PXR) small molecule agonists, qHTS cell viability counter screen (AID 1346977); conditions: PXR-Luc HepG2 viability, CellTiter-Fluor, 24 h; series mostly up to 92.4 µM; further: nearly all actives have a fitted effect of over 50% in size
Summary of the method: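 Readout is CellTiter-Fluor fluorescence from PXR-Luc HepG2 cells. Plated cells rested 5hr, then were treated with compounds for 24hr at 37C and 5% CO2, with reagent present during the last hour.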

[2] = Caspase-3/7 induction in HepG2 cells by small molecules, qHTS assay (AID 1346978); conditions: HepG2 caspase-3/7 activation, Caspase-Glo luminescence, 17 h; series mostly up to 92.4 µM; further: nearly all actives have a fitted effect of over 15% in size
Summary of the method: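 Wild-type HepG2 cells, 2,000/well, settled 5 hr at 37 C and 5% CO2, then compound-treated for 17 hr; caspase-3/7 activity read by luminescent Caspase-Glo 3/7 after 30 min at room temperature.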

[3] = Caspase-3/7 induction in CHO-K1 cells by small molecules, qHTS cell viability counter screen (AID 1346979); conditions: CellTiter-Fluor fluorescence, 17 h; series mostly up to 92.4 µM; further: nearly all actives have a fitted effect of over 35% in size
Summary of the method: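 To flag cytotoxic compounds, treated CHO-K1 wild-type cells were given CellTiter-Fluor at 16hr and read fluorescently after 1hr at 37C; the caspase-3/7 luminescence was measured in these same wells.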

[4] = Caspase-3/7 induction in HepG2 cells by small molecules, qHTS cell viability counter screen (AID 1346981); conditions: CellTiter-Fluor fluorescence, 17 h; series mostly up to 92.4 µM; further: nearly all actives have a fitted effect of over 30% in size
Summary of the method: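 Counter screen for cytotoxicity: HepG2 exposed 16 hr to compounds, then CellTiter-Fluor viability signal (fluorescence, 1 hr reagent incubation).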

[5] = biological target: Nuclear receptor subfamily 1 group I member 2 (Homo sapiens) (UniProt O75469); test: Human pregnane X receptor (PXR) small molecule agonists, qHTS assay (AID 1346982); conditions: PXR-Luc HepG2, CYP3A4 luciferase reporter, 24 h; series mostly up to 92.4 µM; further: nearly all actives have a fitted effect of over 35% in size; further: potency means the concentration at half of the fitted maximal effect
Nuclear receptor subfamily 1 group I member 2 (Homo sapiens), sequence (O75469 whole entry, looked up): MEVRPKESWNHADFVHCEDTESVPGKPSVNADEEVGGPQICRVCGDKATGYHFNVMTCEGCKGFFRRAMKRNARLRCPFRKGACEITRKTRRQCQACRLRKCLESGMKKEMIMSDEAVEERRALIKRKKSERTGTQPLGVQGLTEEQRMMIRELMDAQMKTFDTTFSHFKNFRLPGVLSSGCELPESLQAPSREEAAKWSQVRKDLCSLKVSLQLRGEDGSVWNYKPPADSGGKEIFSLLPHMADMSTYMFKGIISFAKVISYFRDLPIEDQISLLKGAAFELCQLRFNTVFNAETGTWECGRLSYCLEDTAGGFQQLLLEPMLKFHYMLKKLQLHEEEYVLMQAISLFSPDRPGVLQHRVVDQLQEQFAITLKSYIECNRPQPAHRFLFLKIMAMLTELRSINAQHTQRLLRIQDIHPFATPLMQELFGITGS
Summary of the method: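 Luminescence (ONE-Glo, 30 min RT) after 24 hr compound exposure of PXR-Luc HepG2 cells; cells rested 5 hr post-plating in 5% charcoal-stripped FBS medium.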

[6] = biological target: Nuclear receptor subfamily 1 group I member 2 (Homo sapiens) (UniProt O75469); test: CYP3A4 induction through human pregnane X receptor (PXR) by small molecules, qHTS assay (AID 1346984); conditions: DPX-2 HepG2 PXR, CYP3A4-luciferin luminescence, 24 h; series mostly up to 46.1 µM; further: nearly all actives have a fitted effect of over 40% in size
Summary of the method: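 DPX-2 reporter cells; 24h cpd, 37C; Luciferin-IPA 3uM final x3h; One-Glo 30 min RT; lumi read.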

[7] = biological target: Nuclear receptor subfamily 1 group I member 2 (Homo sapiens) (UniProt O75469); test: Human pregnane X receptor (PXR) activation by small molecules, qHTS assay (AID 1346985); conditions: DPX-2 HepG2 CYP3A4-luciferase, 24 h; series mostly up to 38.3 µM; further: nearly all actives have a fitted effect of over 40% in size
Summary of the method: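 DPX-2 cells (HepG2 co-transfected with a PXR response element and a CYP3A4-promoter luciferase construct) were seeded at 2,000 per well, rested 5 hr at 37C, then exposed to DMSO-dissolved compounds for 24 hr. Activation was read as luciferase luminescence.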

[8] = biological target: Acetylcholinesterase (Homo sapiens) (UniProt P22303); test: Acetylcholinesterase (AChE) small molecule antagonists: colormetric cell-based qHTS assay (AID 1347395; calls by dose curve; further: nearly all actives have a fitted effect of over 30% in size; further: potency means the concentration at half of the fitted maximal effect); conditions: SH-SY5Y cells AChE activity, colorimetric (Ellman); series mostly up to 115 µM
Acetylcholinesterase (Homo sapiens), sequence (P22303 whole entry, looked up): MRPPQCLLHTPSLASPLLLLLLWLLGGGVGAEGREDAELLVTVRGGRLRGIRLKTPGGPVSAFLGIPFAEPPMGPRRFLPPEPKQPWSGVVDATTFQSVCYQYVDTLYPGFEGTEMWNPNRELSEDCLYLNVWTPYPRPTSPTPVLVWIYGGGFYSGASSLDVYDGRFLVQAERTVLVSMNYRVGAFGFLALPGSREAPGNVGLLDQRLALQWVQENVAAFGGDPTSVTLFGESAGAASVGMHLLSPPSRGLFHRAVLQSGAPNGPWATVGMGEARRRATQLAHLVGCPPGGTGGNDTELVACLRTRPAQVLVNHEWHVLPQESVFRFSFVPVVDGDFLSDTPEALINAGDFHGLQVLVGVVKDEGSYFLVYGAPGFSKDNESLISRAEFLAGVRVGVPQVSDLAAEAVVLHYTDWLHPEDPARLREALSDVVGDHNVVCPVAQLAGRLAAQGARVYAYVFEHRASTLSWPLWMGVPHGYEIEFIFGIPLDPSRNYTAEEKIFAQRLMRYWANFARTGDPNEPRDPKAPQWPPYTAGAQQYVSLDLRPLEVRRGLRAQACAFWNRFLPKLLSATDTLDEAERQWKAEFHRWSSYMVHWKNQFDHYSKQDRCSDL
Summary of the method: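 Neuroblastoma line SH-SY5Y supplied the enzyme; cells were preincubated with compound for 30 min at 37 C and 5% CO2. Acetylthiocholine with DTNB was then added for 90 min at 37 C, and thiocholine was measured by colour.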

[9] = biological target: Acetylcholinesterase (Homo sapiens) (UniProt P22303); test: Acetylcholinesterase (AChE) small molecule antagonists: enzyme-based qHTS assay (AID 1347397; calls by dose curve; further: nearly all actives have a fitted effect of over 55% in size); conditions: Potency: AChE enzyme activity inhibition; series mostly up to 115 µM
Summary of the method: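 Recombinant human AChE (50 mU/mL) preincubated with compound 30 min at room temperature; acetylthiocholine plus DTNB then added, and thiocholine formation read colorimetrically after 10 min at room temperature. DMSO served as vehicle control.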

[10] = biological target: Acetylcholinesterase (Homo sapiens) (UniProt P22303); test: Acetylcholinesterase (AChE) small molecule antagonists: fluorescence cell-based qHTS assay (AID 1347398; calls by dose curve; further: nearly all actives have a fitted effect of over 50% in size; further: potency means the concentration at half of the fitted maximal effect); conditions: SH-SY5Y cells; Potency: AChE activity; series mostly up to 115 µM
Summary of the method: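 SH-SY5Y cells (2000/well), attached overnight, incubated with compound 30 min at 37 C. Acetylthiocholine plus Thiolite Green then added for 40 min at room temperature. Thiocholine fluorescence (Ex/Em 490/520 nm) reports cellular AChE activity.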

[11] = biological target: Acetylcholinesterase (Homo sapiens) (UniProt P22303); test: Acetylcholinesterase (AChE) small molecule antagonists: enzyme-based qHTS assay with human liver microsomes (AID 1347399; calls by dose curve; further: nearly all actives have a fitted effect of over 60% in size; further: potency means the concentration at half of the fitted maximal effect); conditions: Potency: qHTS inhibition; series mostly up to 115 µM
Summary of the method: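 Recombinant human AChE (50 mU/mL in the enzyme mix) and human liver microsomes (0.25 mg/mL final) were preincubated with compound and NADPH (0.25 mg/mL final) for 30 min at 37 C. Acetylthiocholine/DTNB was then added; thiocholine was read colorimetrically after 10 min at room temperature.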

[12] = biological target: Cytochrome P450 2C19 (Homo sapiens) (UniProt P33261); test: Cytochrome P450 Family 2 Subfamily C Member 19 (CYP2C19) small molecule antagonists: luciferase reporter qHTS assay (AID 1671197); conditions: P450-Glo CYP2C19 enzyme, luciferin luminescence, 1 h; series mostly up to 115 µM; further: nearly all actives have a fitted effect of over 65% in size; further: potency means the concentration at half of the fitted maximal effect
Cytochrome P450 2C19 (Homo sapiens), sequence (P33261 whole entry, looked up): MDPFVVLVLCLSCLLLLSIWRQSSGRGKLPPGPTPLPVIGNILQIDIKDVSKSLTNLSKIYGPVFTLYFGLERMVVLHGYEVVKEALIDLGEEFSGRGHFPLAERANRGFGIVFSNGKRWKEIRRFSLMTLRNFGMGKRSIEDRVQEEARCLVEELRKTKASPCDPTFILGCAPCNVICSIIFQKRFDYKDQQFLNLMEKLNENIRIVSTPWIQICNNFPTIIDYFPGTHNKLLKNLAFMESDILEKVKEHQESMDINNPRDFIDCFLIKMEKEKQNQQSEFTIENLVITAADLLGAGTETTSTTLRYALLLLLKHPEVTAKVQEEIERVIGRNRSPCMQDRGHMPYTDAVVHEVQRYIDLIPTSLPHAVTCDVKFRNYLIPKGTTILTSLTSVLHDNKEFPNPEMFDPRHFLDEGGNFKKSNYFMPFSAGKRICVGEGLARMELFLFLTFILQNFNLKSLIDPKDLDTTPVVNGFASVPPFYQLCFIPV
Summary of the method: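 P450-Glo CYP2C19 screening system; proluciferin substrate; DMSO compound stocks; 10 min RT preincubation; NADPH regeneration, 1 h at 37C; luciferin detection reagent, 20 min RT; luminescence as RLU.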

[13] = biological target: Cytochrome P450 2C9 (Homo sapiens) (UniProt P11712); test: Cytochrome P450 Family 2 Subfamily C Member 9 (CYP2C9) small molecule antagonists: luciferase reporter qHTS assay (AID 1671198); conditions: P450-Glo CYP2C9 enzyme assay, luciferin luminescence; series mostly up to 115 µM; further: nearly all actives have a fitted effect of over 50% in size; further: potency means the concentration at half of the fitted maximal effect
Cytochrome P450 2C9 (Homo sapiens), sequence (P11712 whole entry, looked up): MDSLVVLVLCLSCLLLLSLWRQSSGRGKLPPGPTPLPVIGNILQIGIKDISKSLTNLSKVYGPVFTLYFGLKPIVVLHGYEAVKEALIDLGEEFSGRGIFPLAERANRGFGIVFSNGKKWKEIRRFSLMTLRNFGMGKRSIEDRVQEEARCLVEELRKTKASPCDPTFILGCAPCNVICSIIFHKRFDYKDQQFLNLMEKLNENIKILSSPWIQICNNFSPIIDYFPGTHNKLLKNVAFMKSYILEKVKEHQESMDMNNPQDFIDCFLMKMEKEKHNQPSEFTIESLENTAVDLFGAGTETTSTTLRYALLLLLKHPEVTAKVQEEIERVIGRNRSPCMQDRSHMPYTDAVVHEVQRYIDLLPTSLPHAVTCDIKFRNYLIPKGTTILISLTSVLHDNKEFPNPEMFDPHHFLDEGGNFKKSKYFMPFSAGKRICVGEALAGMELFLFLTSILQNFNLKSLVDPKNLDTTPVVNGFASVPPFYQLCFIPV
Summary of the method: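 P450-Glo proluciferin substrate with CYP2C9 enzyme; 10 min RT preincubation, then NADPH regeneration 1 h at 37C; luciferin detection reagent 20 min RT, luminescence in relative luminescence units.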

[14] = biological target: Cytochrome P450 1A2 (Homo sapiens) (UniProt P05177); test: Cytochrome P450 Family 1 Subfamily A Member 2 (CYP1A2) small molecule antagonists: luciferase reporter qHTS assay (AID 1671199); conditions: P450-Glo CYP1A2 enzyme, luciferin luminescence, 1 h; series mostly up to 115 µM; further: nearly all actives have a fitted effect of over 50% in size; further: potency means the concentration at half of the fitted maximal effect
Cytochrome P450 1A2 (Homo sapiens), sequence (P05177 whole entry, looked up): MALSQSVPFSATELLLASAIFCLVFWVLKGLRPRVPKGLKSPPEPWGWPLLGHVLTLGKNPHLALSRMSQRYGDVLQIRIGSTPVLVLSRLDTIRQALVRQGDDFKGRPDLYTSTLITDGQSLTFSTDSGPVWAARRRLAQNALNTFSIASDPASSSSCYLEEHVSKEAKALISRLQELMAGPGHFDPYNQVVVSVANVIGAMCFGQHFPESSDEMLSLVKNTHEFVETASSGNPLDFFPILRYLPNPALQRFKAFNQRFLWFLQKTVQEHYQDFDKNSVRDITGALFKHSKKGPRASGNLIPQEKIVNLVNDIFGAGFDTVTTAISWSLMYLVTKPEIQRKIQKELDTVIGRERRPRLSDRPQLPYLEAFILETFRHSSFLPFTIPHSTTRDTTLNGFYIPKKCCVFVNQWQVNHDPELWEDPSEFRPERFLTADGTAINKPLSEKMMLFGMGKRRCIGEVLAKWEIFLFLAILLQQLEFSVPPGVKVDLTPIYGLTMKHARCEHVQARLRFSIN
Summary of the method: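 Signal from luciferin formed by CYP1A2 from a proluciferin substrate is read as luminescence, expressed in relative luminescence units. Compounds sit with enzyme 10 min, NADPH-driven reaction runs 1 h, all at room temperature.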

[15] = biological target: Voltage-gated inwardly rectifying potassium channel KCNH2 (Homo sapiens) (UniProt Q12809); test: Human Ether-a-go-go-Related Gene (hERG) channel small molecule antagonists: fluorescence cell-based qHTS assay (AID 1671200); conditions: hERG-U2OS cells, FluxOR thallium flux fluorescence; series mostly up to 76.8 µM
Voltage-gated inwardly rectifying potassium channel KCNH2 (Homo sapiens), sequence (Q12809 whole entry, looked up): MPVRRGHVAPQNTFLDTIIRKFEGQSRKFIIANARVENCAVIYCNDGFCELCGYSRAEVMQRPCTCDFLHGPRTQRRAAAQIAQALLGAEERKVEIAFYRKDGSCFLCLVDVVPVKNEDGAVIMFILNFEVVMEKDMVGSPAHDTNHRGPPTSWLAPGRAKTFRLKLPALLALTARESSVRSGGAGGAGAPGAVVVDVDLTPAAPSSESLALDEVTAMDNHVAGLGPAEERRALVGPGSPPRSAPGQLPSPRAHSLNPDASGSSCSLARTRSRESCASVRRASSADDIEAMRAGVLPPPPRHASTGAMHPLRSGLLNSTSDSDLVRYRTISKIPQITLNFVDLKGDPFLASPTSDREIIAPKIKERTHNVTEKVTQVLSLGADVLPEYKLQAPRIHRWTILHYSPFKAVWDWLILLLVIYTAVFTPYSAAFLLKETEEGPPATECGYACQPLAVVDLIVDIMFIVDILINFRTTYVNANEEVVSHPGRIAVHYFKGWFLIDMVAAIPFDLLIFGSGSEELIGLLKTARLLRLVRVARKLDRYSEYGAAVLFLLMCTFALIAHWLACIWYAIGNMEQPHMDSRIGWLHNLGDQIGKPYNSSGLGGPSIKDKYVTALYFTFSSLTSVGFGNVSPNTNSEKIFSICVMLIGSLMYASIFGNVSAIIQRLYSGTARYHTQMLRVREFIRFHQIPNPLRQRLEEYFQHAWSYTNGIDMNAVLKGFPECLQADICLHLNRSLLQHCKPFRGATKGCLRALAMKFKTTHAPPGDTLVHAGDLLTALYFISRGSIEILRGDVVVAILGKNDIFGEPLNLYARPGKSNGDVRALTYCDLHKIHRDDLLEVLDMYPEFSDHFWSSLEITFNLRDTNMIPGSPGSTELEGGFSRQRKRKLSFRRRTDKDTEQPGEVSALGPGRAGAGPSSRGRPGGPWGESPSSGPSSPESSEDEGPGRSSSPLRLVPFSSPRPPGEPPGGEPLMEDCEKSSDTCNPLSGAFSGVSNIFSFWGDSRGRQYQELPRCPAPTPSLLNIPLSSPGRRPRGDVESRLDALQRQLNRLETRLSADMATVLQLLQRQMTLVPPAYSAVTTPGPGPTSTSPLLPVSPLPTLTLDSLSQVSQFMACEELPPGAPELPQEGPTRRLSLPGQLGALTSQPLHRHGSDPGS
Summary of the method: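 Measured: Tl+ flux via fluorescence (480/540 nm) in hERG-expressing U2OS cells after 1 h dye loading at room temperature.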

[16] = biological target: Cytochrome P450 3A4 (Homo sapiens) (UniProt P08684); test: Cytochrome P450 Family 3 Subfamily A Member 4 (CYP3A4) small molecule antagonists: luciferase reporter qHTS assay (AID 1671201); conditions: P450-Glo CYP3A4 enzyme, luciferin luminescence, 1 h; series mostly up to 115 µM; further: nearly all actives have a fitted effect of over 50% in size
Cytochrome P450 3A4 (Homo sapiens), sequence (P08684 whole entry, looked up): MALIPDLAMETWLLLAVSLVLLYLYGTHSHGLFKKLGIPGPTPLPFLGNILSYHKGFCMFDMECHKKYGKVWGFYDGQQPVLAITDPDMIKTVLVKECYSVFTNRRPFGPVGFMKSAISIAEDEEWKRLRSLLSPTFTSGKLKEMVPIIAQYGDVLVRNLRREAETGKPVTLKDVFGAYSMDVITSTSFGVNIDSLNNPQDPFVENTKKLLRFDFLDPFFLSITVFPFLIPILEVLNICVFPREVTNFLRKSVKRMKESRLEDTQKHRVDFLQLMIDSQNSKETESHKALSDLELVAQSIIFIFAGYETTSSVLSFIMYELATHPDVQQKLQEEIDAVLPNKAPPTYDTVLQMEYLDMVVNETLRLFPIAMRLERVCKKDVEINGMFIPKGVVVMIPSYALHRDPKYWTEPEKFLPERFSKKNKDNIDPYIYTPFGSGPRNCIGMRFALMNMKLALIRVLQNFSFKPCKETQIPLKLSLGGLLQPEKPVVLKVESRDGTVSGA
Summary of the method: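 Setup: enzyme-substrate mix, compound pin transfer, 10 min RT. Reaction: NADPH regeneration solution, 1 h RT. Readout: detection reagent stops turnover, luminescence measured after 20 min, expressed in relative luminescence units.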

[17] = biological target: Cytochrome P450 2D6 (Homo sapiens) (UniProt P10635); test: Cytochrome P450 Family 2 Subfamily D Member 6 (CYP2D6) small molecule antagonists: luciferase reporter qHTS assay (AID 1671196); conditions: P450-Glo CYP2D6 enzyme assay, luciferin luminescence, 1 h; series mostly up to 115 µM; further: nearly all actives have a fitted effect of over 50% in size; further: potency means the concentration at half of the fitted maximal effect
Cytochrome P450 2D6 (Homo sapiens), sequence (P10635 whole entry, looked up): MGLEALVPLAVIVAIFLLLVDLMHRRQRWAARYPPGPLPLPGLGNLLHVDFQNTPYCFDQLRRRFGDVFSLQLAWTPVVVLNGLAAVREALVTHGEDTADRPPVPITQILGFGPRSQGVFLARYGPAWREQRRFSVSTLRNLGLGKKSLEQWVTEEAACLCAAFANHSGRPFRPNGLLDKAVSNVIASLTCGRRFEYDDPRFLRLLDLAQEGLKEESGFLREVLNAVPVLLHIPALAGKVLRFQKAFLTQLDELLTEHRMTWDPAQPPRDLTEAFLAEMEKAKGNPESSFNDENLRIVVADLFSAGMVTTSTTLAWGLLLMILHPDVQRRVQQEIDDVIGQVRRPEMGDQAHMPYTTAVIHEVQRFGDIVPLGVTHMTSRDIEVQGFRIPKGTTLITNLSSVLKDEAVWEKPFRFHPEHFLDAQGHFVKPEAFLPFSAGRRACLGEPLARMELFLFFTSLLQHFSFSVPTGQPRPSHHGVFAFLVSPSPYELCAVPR
Summary of the method: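 Inhibition of CYP2D6 was gauged by loss of luminescence, since light produced tracks the luciferin generated from a proluciferin substrate. A 10 min room-temperature preincubation preceded 1 h NADPH-supported turnover.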
On the % scale 0 is the no-effect control and ±100 the full control effect.

Cc1ncsc1CCCl
inactive: Potency [1] | Potency [2] | Potency [3] | Potency [4] | Potency [5] | Potency [6] | Potency [7] | Potency [8] | Potency [9] | Potency [10] | Potency [11] | Potency [12] | Potency [13] | Potency [14] | Potency [15]

CCC1(c2ccccc2)C(=O)N=C(O)NC1=O (configuration not stated)
active: Potency [5] 53 µM | Potency [13] 61.6 µM
inactive: Potency [1] | Potency [2] | Potency [3] | Potency [4] | Potency [8] | Potency [9] | Potency [10] | Potency [14] | Potency [15] | Potency [16]

ClC(Cl)C(Cl)Cl
active: Potency [5] 55 µM
inactive: Potency [1] | Potency [2] | Potency [3] | Potency [4] | Potency [8] | Potency [9] | Potency [10] | Potency [11] | Potency [12] | Potency [13] | Potency [15] | Potency [16]

CCCSC(=O)N(CCC)CCC
inactive: Potency [1] | Potency [2] | Potency [3] | Potency [4] | Potency [5] | Potency [8] | Potency [9] | Potency [10] | Potency [11] | Potency [12] | Potency [13] | Potency [14] | Potency [16]

CCCSP(=O)(OCC)Oc1ccc(Br)cc1Cl (configuration not stated)
inactive: Potency [1] | Potency [2] | Potency [3] | Potency [4] | Potency [16]
active: Potency [5] 29.7 µM | Potency [8] 6.88 µM | Potency [10] 0.866 µM | Potency [11] 2.74 µM | Potency [17] 15.4 µM | Potency [12] 3.45 µM | Potency [13] 10.9 µM

O=C1c2ccccc2C(=O)c2ccccc21
active: Potency [14] 0.177 µM
inactive: activity change, negative = cytotoxicity [1] 8.57% [at 19 µM] | caspase activation [2] -0.684% [at 19 µM] | activity change, negative = cytotoxicity [3] 11.3% [at 19 µM] | activity change, negative = cytotoxicity [4] 8.77% [at 19 µM] | Potency [6] | Potency [7] | activity, negative = inhibition [8] -0.352% [at 23.6 µM] | activity change, negative = inhibition [9] -0.378% [at 23.6 µM] | activity change, negative = inhibition [10] 3.86% [at 23.8 µM] | activity change, negative = inhibition [11] -1.34% [at 23.6 µM] | activity change, negative = inhibition [12] 10.7% [at 23.6 µM] | activity change, negative = inhibition [13] 2.12% [at 23.6 µM] | activity change, negative = inhibition [15] 3.3% [at 15.8 µM] | activity change, negative = inhibition [16] 15.9% [at 23.6 µM]

C[C@]1(O)CC[C@H]2[C@@H]3CCC4=CC(=O)CC[C@]4(C)[C@@]3(F)[C@@H](O)C[C@@]21C
inactive: Potency [1] | Potency [2] | Potency [3] | Potency [4] | Potency [8] | Potency [9] | Potency [10] | Potency [17] | Potency [15] | Potency [16]
active: Potency [5] 48.9 µM | Potency [12] 71.4 µM
